This is one part of a sample in which hits are shown more often than they occur.
GIRK2 activ = activators of human GIRK2 potassium channels | HEK293-GIRK2 thallium flux, Thallos fluorescence, MPD | calls only for hits at 25 µM | actives 0.05% (n = 63,000) | G protein-activated inward rectifier potassium channel 2 (Homo sapiens), P48051 | AID 1259325, 2017; call rule not given here
Target sequence (P48051 whole entry, looked up): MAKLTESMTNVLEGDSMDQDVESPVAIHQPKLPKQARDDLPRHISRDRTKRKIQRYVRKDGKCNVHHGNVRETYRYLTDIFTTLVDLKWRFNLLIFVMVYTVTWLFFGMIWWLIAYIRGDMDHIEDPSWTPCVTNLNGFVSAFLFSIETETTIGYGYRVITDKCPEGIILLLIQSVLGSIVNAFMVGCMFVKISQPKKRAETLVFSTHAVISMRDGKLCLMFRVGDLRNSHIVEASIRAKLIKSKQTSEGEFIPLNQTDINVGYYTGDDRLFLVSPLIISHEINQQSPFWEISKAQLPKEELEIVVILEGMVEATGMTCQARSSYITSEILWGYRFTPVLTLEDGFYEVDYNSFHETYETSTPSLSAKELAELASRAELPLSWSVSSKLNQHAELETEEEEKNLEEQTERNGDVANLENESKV
An asterisk follows results filed as active.

CCOc1cc(C(=O)NC(C)C(=O)Nc2nc3ccccc3[nH]2)cc(OCC)c1OCC (configuration not stated) was read as GIRK2 activ inactive.
Screening Cc1nc(-c2cccs2)sc1CNC(=O)c1cc(=O)[nH]c(=O)[nH]1 returned GIRK2 activ inactive.
CCCCn1c(C(=O)N2CCC(C(N)=O)CC2)cc2c(=O)n(C)c(=O)n(C)c21 was read as GIRK2 activ inactive.
`CCOC(=O)c1c(S(=O)(=O)N2CCN(c3ccc(Cl)cc3)CC2)n[nH]c1C` gave GIRK2 activ inactive.
`Cc1nn2c(NCCOCCO)cc(C(C)(C)C)nc2c1-c1ccccc1Cl` gave GIRK2 activ inactive.
`Cc1[nH]ncc1CNC(=O)c1nnn(-c2ccccc2Cl)c1-c1ccccn1` gave GIRK2 activ inactive.
For O=C(Nc1nccs1)c1nnn(-c2ccccc2)c1-c1ccccn1 the results were GIRK2 activ inactive.
Screening COc1coc(C(=O)Nc2ccc(Oc3ccccc3)cc2)cc1=O returned GIRK2 activ active.
CCCn1c(=O)c2c(nc3n2CCN3c2ccc(OC)c(Cl)c2)n(C)c1=O was read as GIRK2 activ inactive.
`COc1cc(/C=C2\SC(=S)N(c3ccc(O)cc3)C2=O)ccc1O` gave GIRK2 activ inactive.
Screening CCCc1nc2ccccc2n1Cc1ccc(F)cc1 returned GIRK2 activ inactive.
CCc1ccc(-c2ccc(=O)n(CCc3nc(-c4ccc5c(c4)OCO5)no3)n2)cc1 was read as GIRK2 activ inactive.
O=C(Nc1ccc(F)cc1)c1nnn(-c2ccccc2Cl)c1-c1ccccn1 was read as GIRK2 activ inactive.
For CC(C)(C)OC(=O)NC1CCN(C(=O)C2CCN(c3cc(Oc4ccccc4)ncn3)CC2)CC1 the results were GIRK2 activ inactive.
CCOC(=O)c1cnn2ccc(NC(=O)c3ccccc3Br)cc12 was read as GIRK2 activ inactive.
For CCOc1ccc(-c2cc3c(=O)n(CC(=O)Nc4ccccc4F)ncn3n2)cc1 the results were GIRK2 activ inactive.
COC(=O)c1ccc(NC(=O)c2csc3nc(-c4ccc(OC)cc4)cn23)cc1 was read as GIRK2 activ inactive.
`O=C(Nc1ccc2c(c1)OCCO2)c1nnn(-c2ccccc2Cl)c1-c1ccccn1` gave GIRK2 activ active.
Screening O=C(Cc1ccc(Cl)cc1)NCCN1CCN(c2ccc(Cl)cc2)CC1 returned GIRK2 activ inactive.
Cc1cc(NC(=O)c2cn(-c3cccc(Cl)c3)nn2)ccc1Br was read as GIRK2 activ inactive.
COCCCNC(=O)CSc1nc(-c2ccc(OC)c(OC)c2)[nH]c1-c1ccc(F)cc1 was read as GIRK2 activ inactive.
For N#Cc1ccc(Cl)cc1NC(=O)C(=O)NCC(c1cccs1)N1CCOCC1 (configuration not stated) the results were GIRK2 activ inactive.
CCCN1CCCc2cc(CCNC(=O)c3cc(OC)c(OC)c(OC)c3)ccc21 was read as GIRK2 activ inactive.
Cc1cc(NC(=O)C2CCN(C(=O)Nc3cccc(C(F)(F)F)c3)CC2)no1 was read as GIRK2 activ inactive.
Screening COc1ccc2c(c1)c(CC(=O)NCc1ccc(C(=O)c3ccccc3)cc1)cn2C(=O)c1ccc(Cl)cc1 returned GIRK2 activ inactive.
`COc1coc(C(=O)NCc2ccccc2)cc1=O` gave GIRK2 activ inactive.
O=P(O)(O)OC1C(OP(=O)(O)O)[C@@H](O)C(O)[C@@H](O)C1OP(=O)(O)O (some centres not stated) was read as GIRK2 activ inactive.
Cc1c(C(=O)N2CCC(C)CC2)cnn1-c1cc(-c2nc(C(C)(C)C)no2)ccn1 was read as GIRK2 activ inactive.
CCOc1cc(C(=O)Nc2ccc3c(c2)CCCN3C(=O)C2CC2)cc(OCC)c1OCC was read as GIRK2 activ inactive.
`Cc1cc(C)n(-c2ncc(NC(=O)Nc3ccc(Cl)c(C(F)(F)F)c3)cn2)n1` gave GIRK2 activ inactive.
Screening Cc1ccccc1-n1nnc(C(=O)Nc2cccc(C(C)C)c2)c1-c1ccncc1 returned GIRK2 activ active.
`COc1ccc(C)cc1NC(=O)N1CCN(c2cc(C)ncn2)CC1` gave GIRK2 activ inactive.
Screening COc1cc(/C=C2/SC(=S)N(c3ccccc3Cl)C2=O)ccc1O returned GIRK2 activ active.
`COc1cc(C2C(=C(O)c3ccc(Cl)cc3)C(=O)C(=O)N2c2cc(C)on2)ccc1O` (configuration not stated) gave GIRK2 activ inactive.
Cc1ccc(NC(=O)C(=O)NCC(O)(c2ccccc2)C2CC2)cc1N1CCCC1=O (configuration not stated) was read as GIRK2 activ inactive.
`O=C(Nc1cc2ccccc2oc1=O)c1cnn2c1OCCC2` gave GIRK2 activ inactive.
For COCCCNC(=O)CSc1nc(-c2ccccc2)[nH]c1-c1ccc(OC)cc1 the results were GIRK2 activ inactive.
`COc1ccc(C)cc1NC(=O)C(=O)NCC1CCN(S(=O)(=O)c2cccnc2)CC1` gave GIRK2 activ inactive.
CCCCN1C(=O)CCc2cc(NC(=O)c3cc(OCC)c(OCC)c(OCC)c3)ccc21 was read as GIRK2 activ inactive.
For CCn1c(=O)c2c(nc3n(-c4ccc(OC)cc4OC)c(-c4ccccc4)cn23)n(C)c1=O the results were GIRK2 activ inactive.
For COc1ccc(-c2csc3c(=O)n(Cc4cccc(C(F)(F)F)c4)cnc23)cc1OC the results were GIRK2 activ inactive.
For COc1ccccc1NC(=O)CSc1nccn(-c2ccc(C)cc2)c1=O the results were GIRK2 activ inactive.
Screening CNC(=O)CSc1nnc(N2CCN(C(=O)c3cc(C)oc3C)CC2)s1 returned GIRK2 activ inactive.
Cc1cc2c(=O)n(C)c(SCC(=O)NCCc3ccccc3)nc2s1 was read as GIRK2 activ inactive.
Cc1cc(C)c(S(=O)(=O)NCCCC(=O)O)cc1N(C)S(C)(=O)=O was read as GIRK2 activ inactive.
For Cc1c(Cl)cccc1-n1c(C)c(C)n2c3c(=O)n(CC(N)=O)c(=O)n(C)c3nc12 the results were GIRK2 activ inactive.
Screening CSc1ccccc1NC(=O)C(=O)NCC1(c2ccccc2)CCOCC1 returned GIRK2 activ active.
Screening Cc1noc(C)c1CCC(=O)NCc1nn(C2CCCC2)c(=O)c2ccccc12 returned GIRK2 activ inactive.
Screening N#Cc1c(C(F)(F)F)cc(-c2cccs2)nc1SCCC(=O)Nc1nccs1 returned GIRK2 activ inactive.
For COCCCNC(=O)CSc1nc(-c2ccc(F)cc2)[nH]c1-c1ccc(F)cc1 the results were GIRK2 activ active.
`COc1ccc(-c2nc(SCC(=O)NCC3CCCO3)c(-c3ccc(C)cc3)[nH]2)cc1OC` (configuration not stated) gave GIRK2 activ inactive.
COc1cc(NC(=O)Nc2nc3c(s2)-c2cccc4cccc-3c24)cc(OC)c1OC was read as GIRK2 activ inactive.
`COc1cccc(NC(=O)Cn2c(=O)c(CNc3ccccc3)cc3cc(OC)c(OC)cc32)c1` gave GIRK2 activ inactive.
Screening Fc1ccc(-c2n[nH]c(=S)s2)cc1 returned GIRK2 activ active.
Screening NC(=O)COc1ccc2c(=O)c(-c3ccc(Cl)cc3)c(C(F)(F)F)oc2c1 returned GIRK2 activ active.
Screening Cc1csc(NC(=O)c2nnn(-c3ccccc3Cl)c2-c2ccccn2)n1 returned GIRK2 activ active.
CC1CCN(S(=O)(=O)c2cccn(Cc3c(F)cccc3Cl)c2=O)CC1 was read as GIRK2 activ inactive.
Screening COc1ccc(-c2c(C(F)(F)F)oc3cc(OCC(=O)OC(C)(C)C)ccc3c2=O)cc1 returned GIRK2 activ inactive.
